# Unmarked numbers belong to inactive results.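 Rule for the calls: active = growth AUC significantly below the DMSO wells by Dunnett test; inactive = the rest.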
# Tested on: Bacillus 1 (Bacillus foraminis)
# Assay: relative growth (AUC of 72 h growth curve relative to DMSO control, dAUC) (ratio); higher = more growth (less inhibition), active = hit call of the paper
# Details: 20 µM
# Procedure: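 Environmental bacterial isolates (Iceland stream sediment and Silwood Park soil) and whole stream-sediment communities were grown in LB from a 1:100 dilution with each pesticide at 20 µM (1% DMSO). A600 was read hourly for 72 h and the area under a spline-fitted growth curve (AUC) was computed. dAUC is the mean AUC of 3 biological replicates divided by the mean AUC of the DMSO controls. Significance was tested by Dunnett's test against the DMSO control.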
row,Structure (SMILES),relative growth
1,CC(Oc1ccc(Oc2nc3ccc(Cl)cc3o2)cc1)C(=O)O (configuration not stated),1.02
2,Cc1nc(N(C)C)nc(OC(=O)N(C)C)c1C,0.959
3,Cc1cc(C(C#N)c2ccc(Cl)cc2)c(Cl)cc1NC(=O)c1cc(I)cc(I)c1O (configuration not stated),0.695
4,CCCCc1c(C)nc(NCC)nc1OS(=O)(=O)N(C)C,0.907
5,O=C(NC(=O)c1c(F)cccc1F)Nc1ccc(OC(F)(F)C(F)OC(F)(F)F)c(Cl)c1 (configuration not stated),0.942
6,COc1cccc(C(=O)NN(C(=O)c2cc(C)cc(C)c2)C(C)(C)C)c1C,0.966
7,N#CCNC(=O)c1cnccc1C(F)(F)F,1.03
8,CNC(=O)Oc1cccc(/N=C/N(C)C)c1,0.983
9,COc1ccc(C(=CC(=O)N2CCOCC2)c2ccc(Cl)cc2)cc1OC (mixture of isomers),0.924
10,COC(=O)N(C(=O)N1CO[C@@]2(C(=O)OC)Cc3cc(Cl)ccc3C2=N1)c1ccc(OC(F)(F)F)cc1,1
11,CC(C)N1C(=O)N(c2ccccc2)CS/C1=N\C(C)(C)C,1.04
12,CCN(CC)c1nc(C)cc(OP(=S)(OC)OC)n1,1.03
13,CS(=O)(=O)c1cc(C(F)(F)F)ccc1C(=O)c1cnoc1C1CC1,1.02
14,O=C(Nc1ccccc1-c1ccc(Cl)cc1)c1cccnc1Cl,1.01
15,C[C@@H]1[C@@H](c2ccc(Cl)cc2)SC(=O)N1C(=O)NC1CCCCC1,1.06
16,Cc1nnc(-c2ccccc2)c(=O)n1N,0.881
17,Cc1cc(C)c(C2=C(OC(=O)CC(C)(C)C)C3(CCCC3)OC2=O)c(C)c1,0.993
18,O=C1C2CC=CCC2C(=O)N1SC(Cl)(Cl)Cl (configuration not stated),0.939
19,Cc1cccc2sc3nncn3c12,1.03
20,O=[N+]([O-])c1cc(C(F)(F)F)c(Cl)c([N+](=O)[O-])c1Nc1ncc(C(F)(F)F)cc1Cl,0.0375 (active)
21,O=C1C=C(N(Cc2ccc(Cl)nc2)CC(F)F)CO1,0.945
22,CC(C)OC(=O)C(C(=O)OC(C)C)=C1SCCS1,1.05
23,CC(COc1ccc(Oc2ccccc2)cc1)Oc1ccccn1 (configuration not stated),1.07
24,CCSC(C)CC1CC(=O)C(/C(CC)=N/OC/C=C/Cl)=C(O)C1 (mixture of isomers),1.06
25,C[N+]1(C)CCCCC1,1.04
26,COP(N)(=O)SC (configuration not stated),0.871
27,CCOP(=S)(OCC)Oc1cc(C)nc(C(C)C)n1,0.963

# From the supplement of paper PMC12067926
